From the supplement of paper PMC12350171
Where a name gives a salt, the structure may show the parent alone. A number with no mark means an inactive call.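 Rule for the calls: active = normalised median growth AUC below 0.1 of DMSO control; inactive = AUC 0.1 or higher.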

system: S. enterica typhimurium tolC KO; test: growth AUC normalised to DMSO control (median) (fraction of control); higher = less growth inhibition, active = hit call of the paper; conditions: 20 µM
Summary of the method: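 Each strain went through two overnight passages under anaerobic conditions before growth in mGAM in 96-well plates, starting at OD578 0.01, with each compound from the approved-drug library at 20 μM and 1% DMSO. Inside an anaerobic incubator, OD578 was recorded every hour for 24 h. Growth curves were cut off at entry into stationary phase, and the area under the curve was calculated by the trapezoidal rule and normalised to vehicle wells on the same plate. Reported values are medians of three biological replicates.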
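Note: active when median AUC fell below 0.1.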

Row | SMILES | growth AUC normalised to DMSO control
1 | CN(C)[C@@H]1C(=O)C(C(N)=O)=C(O)[C@@]2(O)C(=O)C3=C(O)c4c(O)cccc4[C@@](C)(O)[C@H]3C[C@@H]12 [Tetracycline hydrochloride] | 0.00234 (active)
2 | CC(Cc1ccc(O)cc1)NCC(O)c1cc(O)cc(O)c1 (centres undefined) [Fenoterol hydrobromide] | 1
3 | Clc1ccc(C(OCCN2CCCCC2)c2ccccc2)cc1 (centres undefined) [Cloperastine hydrochloride] | 0.938
4 | CC(O)(CS(=O)(=O)c1ccc(F)cc1)C(=O)Nc1ccc(C#N)c(C(F)(F)F)c1 (centres undefined) [Bicalutamide] | 0.954
5 | CCN(C(C)=O)c1cccc(-c2ccnc3c(C#N)cnn23)c1 [Zaleplon] | 0.992
6 | NCCCNCCSP(=O)(O)O [Amifostine] | 1.01
7 | C[C@]12COC(=O)C[C@@H]1CC[C@@H]1[C@@H]2CC[C@@]2(C)[C@H]1CC[C@]2(C)O [Oxandrolone] | 0.991
8 | Oc1cc(Cl)ccc1Oc1ccc(Cl)cc1Cl [Triclosan] | 0.00694 (active)
9 | C=CCN1CC[C@]23c4c5ccc(O)c4O[C@H]2C(=O)CC[C@@]3(O)[C@H]1C5 [Naloxone hydrochloride] | 1
10 | CC(=O)OCC(=O)[C@H]1CC[C@H]2[C@@H]3CC[C@H]4C[C@H](O)CC[C@]4(C)[C@H]3C(=O)C[C@]12C [Alfadolone acetate] | 0.941
11 | S=C(NC1CCCCC1)N1CCC(c2cnc[nH]2)CC1 [Thioperamide maleate] | 0.996
12 | CN1CCN(C(=O)OC2c3nccnc3C(=O)N2c2ccc(Cl)cn2)CC1 (centres undefined) [Zopiclone] | 0.999
13 | CN1C(=O)CCS(=O)(=O)C1c1ccc(Cl)cc1 (centres undefined) [Chlormezanone] | 1
14 | CN(C)[C@@H]1C(=O)C(C(N)=O)=C(O)[C@@]2(O)C(=O)C3=C(O)c4c(O)cccc4[C@@](C)(O)[C@H]3[C@H](O)[C@@H]12 [Oxytetracycline dihydrate] | 0.00753 (active)
15 | N[C@@H]1C[C@H]1c1ccccc1 [Tranylcypromine hydrochloride] | 1
16 | NC(=O)C[S+]([O-])C(c1ccccc1)c1ccccc1 (centres undefined) [Modafinil] | 0.976
17 | COc1ccc(C(=O)N2CCCC2=O)cc1 [Aniracetam] | 0.997
18 | C[C@]12CCC(=O)C(O)=C1CC[C@@H]1[C@@H]2CC[C@]2(C)C(=O)CC[C@@H]12 [Formestane] | 0.927
19 | CCC(=O)O[C@H]1CC[C@H]2[C@@H]3CCC4=CC(=O)CC[C@]4(C)[C@H]3CC[C@]12C [Testosterone propionate] | 0.911
20 | CCNCC(O)c1cccc(O)c1 (centres undefined) [Etilefrine hydrochloride] | 1

Row | SMILES | growth AUC normalised to DMSO control
21 | CC(=O)OC1CN2CCC1CC2 (centres undefined) [Aceclidine hydrochloride] | 0.999
22 | CN1[C@@H]2CC[C@H]1C[C@@H](OC1c3ccccc3CCc3ccccc31)C2 [Deptropine citrate] | 0.942
23 | NC(=O)CN1CCCC1=O [Piracetam] | 0.996
24 | CC(=O)[C@H]1CC[C@H]2[C@@H]3CC[C@H]4C[C@H](O)CC[C@]4(C)[C@H]3C(=O)C[C@]12C [Alfaxalone] | 0.911
25 | CCC1(c2ccc(N)cc2)CCC(=O)NC1=O (centres undefined) [Glutethimide, para-amino] | 0.993
26 | COc1ccc(Cc2nccc3cc(OC)c(OC)cc23)cc1OC [Papaverine hydrochloride] | 0.976
27 | C[C@]12Cc3c[nH]nc3C[C@@H]1CC[C@@H]1[C@@H]2CC[C@@]2(C)[C@H]1CC[C@]2(C)O [Stanozolol] | 0.966
28 | O=c1[nH]c2ccccc2n1C1CCN(CCCC(c2ccc(F)cc2)c2ccc(F)cc2)CC1 [Pimozide] | 0.971
29 | CN1CCC2(C)c3cc(O)ccc3N(C)C12 (single isomer, unassigned; (-)) [(-) Eseroline fumarate salt] | 0.999
30 | CC[C@@H](CO)NC(=O)[C@@H]1C=C2c3cccc4[nH]cc(c34)C[C@H]2N(C)C1 [Methylergometrine maleate] | 1
31 | COc1ccc2c(c1)[C@]13CCCC[C@@H]1[C@H](C2)N(C)CC3 [Dextromethorphan hydrobromide monohydrate] | 0.985
32 | O=P1(N(CCCl)CCCl)NCCCO1 (centres undefined) [Cyclophosphamide] | 0.997
33 | CN1C[C@H](CNC(=O)OCc2ccccc2)C[C@@H]2c3cccc4c3c(cn4C)C[C@H]21 [Metergoline] | 0.895
34 | O=[N+]([O-])O[C@H]1CO[C@H]2[C@@H]1OC[C@H]2O[N+](=O)[O-] [Isosorbide dinitrate] | 1.01
35 | CCC(=O)O[C@@](Cc1ccccc1)(c1ccccc1)[C@@H](C)CN(C)C [Levopropoxyphene napsylate] | 0.995
36 | CCCC[N+]1(C)[C@@H]2C[C@@H](OC(=O)[C@H](CO)c3ccccc3)C[C@H]1[C@@H]1O[C@@H]12 (some centres undefined) [N-Butylscopolammonium bromide] | 0.995
37 | C[C@]12CC[C@H](O)C[C@H]1CC[C@@H]1[C@@H]2C[C@@H](O)[C@]2(C)[C@@H](C3=CC(=O)OC3)CC[C@]12O [Digoxigenin] | 1
38 | OC(c1ccccc1)(c1ccccc1)C1CCNCC1 [Azacyclonol] | 0.99
39 | CN1[C@@H]2C[C@@H](OC(=O)[C@H](CO)c3ccccc3)C[C@H]1[C@@H]1O[C@@H]12 [Scopolamine hydrochloride] | 1.01
